GoLoco inh red: RGS12 GoLoco-Gai1 interaction inhibition; 0.44% of 230,000 active; Potency, µM (titrated, usually from 61.6 µM), for inactives: at the highest dose activity, negative = inhibition, most hits filed as inhibitors; P63096; AID 880; Gai1:RGS12 GoLoco peptide FP, rhodamine, 10 min; active = well fitted inhibition curve with a large enough effect, not every such curve was filed as active; inactive = no such curve, though single readings can be large or run the other way; note: potency is the fitted concentration of half-maximal effect; % is set by controls: 0 for no effect and ±100 for the full control effect; nearly all actives have a fitted effect of over 30% in size
CBFb-RUNX1 inh: blocks binding between human CBF-beta and RUNX1 | Q01196+Q13951 | AlphaScreen CBFb-His/RUNX1-biotin binding, biochemical | Potency, µM (doses to about 59.8 µM), for inactives: top-dose activity, negative = inhibition, hits mostly inhibitors | 230,000 tested, under 10 active; note: % of control where 0% means no effect
Target sequence (Q01196 whole entry, looked up): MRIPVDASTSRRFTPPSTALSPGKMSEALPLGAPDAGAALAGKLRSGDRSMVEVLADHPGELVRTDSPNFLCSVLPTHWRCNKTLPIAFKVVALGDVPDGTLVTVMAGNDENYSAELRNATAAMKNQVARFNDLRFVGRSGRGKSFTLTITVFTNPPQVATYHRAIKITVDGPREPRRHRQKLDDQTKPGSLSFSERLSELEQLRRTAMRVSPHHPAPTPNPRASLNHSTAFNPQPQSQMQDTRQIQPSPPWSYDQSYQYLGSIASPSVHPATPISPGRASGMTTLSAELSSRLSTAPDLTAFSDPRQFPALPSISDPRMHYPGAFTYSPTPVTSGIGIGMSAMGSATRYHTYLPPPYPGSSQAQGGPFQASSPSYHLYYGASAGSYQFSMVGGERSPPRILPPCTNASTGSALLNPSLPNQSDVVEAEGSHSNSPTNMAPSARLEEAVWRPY
Target sequence (Q13951 whole entry, looked up): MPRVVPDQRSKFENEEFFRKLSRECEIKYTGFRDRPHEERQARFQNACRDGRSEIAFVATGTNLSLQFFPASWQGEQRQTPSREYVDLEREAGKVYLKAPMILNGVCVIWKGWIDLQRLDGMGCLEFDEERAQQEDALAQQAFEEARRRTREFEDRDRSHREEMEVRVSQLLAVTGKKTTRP
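AlphaScreen binding: CBFb-His and RUNX1-biotin (30 nM each) preincubated 20 min, compound added for 15 min, then nickel and streptavidin beads for 90 min, all at room temperature. Disruption of the interaction by any mechanism counts as activity.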
Integrin act MD: integrin-mediated muscular dystrophy alleviation activation; 0.064% of 350,000 active; alpha7betagal myoblasts, beta-gal FDG fluorescence, 48 h; Potency, µM (highest dose often 38.3 µM), inactives show at the highest dose activation, actives largely listed as activators;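 note: potency is the fitted concentration of half-maximal effect; 100% = response of the positive control SU9516; nearly all actives have a fitted effect of over 60% in size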
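Alpha7betagal+/- myoblasts (passage 13) were plated 16-24 hr, then exposed to compounds (1:260 dilution of DMSO stock) for 48 hours at 37C. After MPER lysis, β-galactosidase reporter activity was read as FDG fluorescence (ex 480/em 540) after 30 minutes.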
TexasRed fluor: counter-screen for TRb-SRC2 inhibitors: fluorescence interference; TRb/SRC2 Texas Red total fluorescence interference; Potency, µM (top dose mostly 106 µM), inactives show at the top dose fluorescence change, negative = quenching; 0.29% of 280,000 active; active = well fitted curve in either direction with a large enough effect; inconclusive = small, poorly fitted or top-dose-only effect; note: potency is the fitted concentration of half-maximal effect; % is set by controls: 0 for no effect and ±100 for the full control effect
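Flags fluorescent or light-absorbing compounds by total fluorescence, S + 2P, at 555 nm excitation and 632 nm emission. Mixture: 20 nM Texas Red SRC2 peptide, 0.6 uM human TRb LBD, 1 uM T3, 5% DMSO; compound exposure 5 h at ambient temperature.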
TRb SRC2 PPI: TRbeta-SRC2 interaction inhibition; P10828; TRbeta-SRC2 peptide binding, fluorescence polarization; receptor liganded with 1 µM T3; Potency, µM (highest dose often 106 µM), for the others: at the highest dose activity change, negative = inhibition, actives largely listed as inhibitors; 0.065% of 280,000 active;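 note: potency is the fitted concentration of half-maximal effect; plate controls were bound peptide for no effect and peptide without receptor for full effect; nearly all actives have a fitted effect of over 50% in size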
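TRb LBD 0.6 uM + Texas Red SRC2 peptide 20 nM, 1 uM T3, Tris buffer w/ 5% DMSO; compound pinned, 5 h RT; FP read ex 555/em 632; normalized to unbound and bound controls.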
ERG-DNA inh: blocks human ERG Ets domain binding to DNA; P11308; fluorescence polarization, His-ERG Ets domain / labelled DNA; Potency, µM (doses to about 76.9 µM), for the others: top-dose FP activity, negative = inhibition, usual class: inhibitors; 0.028% of 370,000 active; AID 624246; active = well fitted inhibition curve with a large enough effect in the polarisation, with a control signal flat; inconclusive = small, poorly fitted or top-dose-only effect, or effect the other way, or a change in a side signal; inactive = no such curve, though single readings can be large or run the other way; the % refers to the polarisation;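 note: polarization taken with two DNA probes labelled with fluorescein and Texas red; potency is the fitted concentration of half-maximal effect; % of control where 0% means no effect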
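His-tagged ERG Ets domain (1 uM in the protein solution; 300mM KCl, 50mM Tris-HCl, 1mM EDTA, 1mM DTT, pH 7.5) received compound, then a probe mix of 5 nM fluorescein-DNA and 100nM Texas-615-DNA. Fluorescence polarization was read for both dyes.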
Active calls of the source: *; ? = inconclusive; nt = no result shown; [ ] = dose if it differs, or a comment. Rows were chosen to be rich in hits. Some 0.45% of all compounds tested hit in one or more screens of this group. Unless noted, calls come from the whole dose curve; as a rule, active = well fitted curve in the direction sought with a large enough effect; inconclusive = small, poorly fitted or top-dose-only effect, or another doubt; inactive = no such curve, though single readings can be large; an effect the other way counts as inactive or inconclusive.

SMILES | GoLoco inh red | CBFb-RUNX1 inh | Integrin act MD | TexasRed fluor | TRb SRC2 PPI | ERG-DNA inh
CC1=c2c(oc3cc(O)c(Nc4c(C)cc(O)cc4O)c(C)c23)=CC(=O)C1=Nc1c(C)cc(O)cc1O | 3.2µM* | nt | nt | nt | nt | nt
COc1ccc(/C(C)=N/NC(=O)c2cc(-c3cccnc3)nc3ccccc23)cc1 | 2% | 4% | -9% | 5% | 5% | -11%
CC[C@H](C)[C@H](NC(=O)CNC(=O)[C@H](CCCNC(=N)N)NC(=O)[C@H](CO)NC(=O)[C@H](C)NC(=O)[C@H](Cc1ccc(O)cc1)NC(=O)[C@H](Cc1c[nH]c2ccccc12)NC(=O)[C@H](C)NC(=O)[C@@H]1CCCN1C(=O)[C@H](CC(N)=O)NC(=O)[C@@H](NC(=O)[C@H](CC(=O)O)NC(=O)[C@@H]1CCCN1C(=O)[C@@H](N)[C@@H](C)O)[C@@H](C)CC)C(=O)N[C@@H](CCCNC(=N)N)C(=O)N1CCC[C@H]1C(=O)N[C@H](C(=O)NCC(=O)N[C@@H](CCCNC(=N)N)C(=O)N[C@@H](Cc1ccccc1)C(N)=O)C(C)C | nt | 17% | nt | -6% | -2% | nt
COc1ccc(OC)c(C2=Nn3c(nnc3-c3cccc(OC)c3OC)SC2)c1 | nt | -2% | nt | -1% | 2% | nt
CC(C)(C)C(=O)C1C(=O)c2ccccc2C1=O | 10µM* | 9%[21.7 µM] | nt | -1% | -3% | nt
NC(C(=O)O)c1nn[nH]n1 (configuration not stated) | nt | -11% | nt | -2% | -9% | nt
Cc1c(S(=O)(=O)c2ccccn2)c(N)n(Cc2ccccc2)c1C | -2% | 0% | -15% | ? | -21% | -11%
CCSC1=NC(=O)/C(=C2/C=Cc3ccccc3N2CC)S1 | 1.3µM* | ? | 17% | -2% | 2% | -3%
CCCOC(=O)c1cccc(NC(=O)CSc2nnc3cc(C)c4ccccc4n23)c1 | nt | nt | nt | 2.8µM*[quencher] | -20% | 1%
O=C1CSC2=NCN(c3ccc4c(c3)OCO4)CN12 | 5% | -7% | 12% | 0% | -8% | -2%
CCn1c(CN2CCC(C)CC2)nc2cc(NC(=O)COc3ccc(Cl)c(C)c3)ccc21 | nt | nt | nt | 4% | -7% | -5%
COc1cccc2c(=S)c(CCC(C)=O)c(C)[nH]c12 | -23% | 5% | -14% | 2.8µM*[quencher] | -17%[53 µM] | -7%
O=C(Nc1cc(Br)ccc1O)C1CC(c2ccccc2Cl)=NO1 (configuration not stated) | nt | nt | 13µM* | nt | nt | -13%
N#Cc1cccc(NC(=O)CSc2ccc3c4c(cccc24)C(=O)c2ccccc2-3)c1 | 11µM* | 2% | -78% | 2% | 10% | 3%
CCOC(=O)N1CCc2c(sc(NCc3cc(OC)ccc3OC)c2C(=O)Nc2cc(OC)ccc2OC)C1 | nt | nt | nt | 398µM*[quencher] | -21% | 4%
CC(=O)CC(=O)Nc1ccc(C)cc1C | nt | nt | nt | -10%[201 µM] | 5%[201 µM] | nt
CCOC(=O)c1c(NC(C)=O)c2c3c(sc2n1Cc1nc(-c2ccccc2Cl)oc1C)CCCC3 | nt | nt | nt | 18µM*[quencher] | -14% | 7%
Cc1cccc(CNc2cc(-c3ccoc3)ncn2)c1 | 18% | nt | nt | 3% | -4% | nt
COC(=O)c1cc2c(-c3ccccc3)c(C)c3ccccn3c-2c1C(=O)OC | 37% | nt | -43% | 1% | -10% | 0%
CC(=O)N1c2ccccc2[C@@H](C)[C@@H]1C | nt | nt | -15% | nt | nt | 16%
NC(=S)NCCCC(N)C(=O)O (configuration not stated) | -3% | 6% | nt | 2% | -2% | nt
C[n+]1ccccc1C1CCCC/C1=N\NC(N)=S (configuration not stated) | 10µM* | 3% | -7% | -4% | -7% | -1%
O=C(Nc1ccc(Oc2cccnc2)cc1)c1ccccc1Cl | nt | 11% | 10µM* | -8% | -1% | 5%
CN(Cc1c(C(=O)N/N=C/c2cccc(F)c2)nnn1-c1nonc1N)c1ccccc1 | nt | nt | 5.6µM* | nt | nt | -6%
Cc1ccc2[nH]c(-c3ccc(F)cc3F)cc(=O)c2c1 | -1%[88.7 µM] | 4%[89.1 µM] | nt | ? | -9% | nt
SMILES | GoLoco inh red | CBFb-RUNX1 inh | Integrin act MD | TexasRed fluor | TRb SRC2 PPI | ERG-DNA inh
Cc1cccc(OCC(=O)N(Cc2ccc(N(C)C)cc2)Cc2ccco2)c1C | nt | nt | nt | 0.45µM*[quencher] | -26%[53 µM] | 1%
O=C1COc2ccc(-c3cc(-c4ccccc4)c4c(n3)-c3ccccc3OC4)cc2N1 | nt | nt | nt | 3% | 6% | -2%
O=c1oc2c(-c3cccc(F)c3)cc(O)cc2s1 | -5% | 12% | 4µM* | -1% | -1% | 3%
Oc1ccc(NCc2cccc(OCc3ccccc3)c2)cc1 | -18% | -27% | -12% | -9% | 32µM* | ?
Oc1ccc2ccccc2c1N=Nc1ccccc1 | nt | nt | nt | 112µM*[fluorescent] | 100µM* | nt
Cc1noc(C)c1-c1nc(Nc2ccc(F)cc2)c2ccccc2n1 | 10µM* | nt | nt | nt | nt | nt
CC(=O)c1cc(CN2C(=O)c3ccccc3C2=O)cs1 | -3% | -1% | -4% | 0% | -16% | 0%
CCCCCCCCCCCCCCO | nt | nt | nt | 0%[201 µM] | 6%[201 µM] | nt
CC(C)c1onc(-c2c(Cl)cccc2Cl)c1COc1ccc(/C=C/c2cccc(C(=O)O)c2)c(Cl)c1 | nt | -4% | nt | -6% | ? | nt
CC(C)=CCC[C@@H](C)[C@H]1CC[C@@]2(C)C3=C(CC[C@]12C)[C@@]1(C)CC[C@H](O)C(C)(C)[C@@H]1CC3 | nt | nt | nt | 2%[201 µM] | -3%[201 µM] | nt
CCc1c(C2(O)CCCCC2)[nH]c2ncccc12 | nt | nt | 10µM* | nt | nt | 8%
COc1cc([C@@H]2c3cc4c(cc3[C@@H](O[C@@H]3O[C@H]5CO[C@@H](C)O[C@@H]5[C@@H](O)[C@H]3O)[C@@H]3COC(=O)[C@@H]23)OCO4)cc(OC)c1O | 28µM* | 23%[21.7 µM] | nt | -1% | -4% | nt
Cc1nc2c(cnn2-c2ccccc2)c(=O)n1/N=C/c1ccccc1 | 4% | 12% | 10µM* | -5% | -3% | 8%
O=C1C2C3C=CC(C3)C2C(=O)N1CNc1ccc(O)cc1 (configuration not stated) | -34% | ? | nt | -1% | 25µM* | nt
COc1ccccc1N1CCN(C(=O)CCc2nnc3n(C)c(=O)c4sccc4n23)CC1 | nt | nt | nt | 22µM*[quencher] | ? | 5%
C[C@H](C(=O)O)c1ccc2cc(O)ccc2c1 | nt | -9% | nt | -1% | 1% | nt
Cc1ccc(C(=O)[C@@H]2[C@H]3C4COC(O4)C(=O)[C@@H]3[C@H]3C=Cc4ccccc4N32)cc1 (some centres not stated) | 4% | -20%[21.7 µM] | nt | 1% | -5% | nt
Cc1cc(=O)oc2c(CN3CCC(C)CC3)c(O)c(Cl)cc12 | 22µM* | ? | 4% | 2% | -27% | -30%
